# Results as given in PubChem BioAssay.
# Calls of active or inactive are those of the source. Unless noted, no rule for the calls is given here.
# What was measured:
# [1] = test system: XIP peptide (Xip251-270) binding; assay: XIP fragment 251-270 binding compounds – biochemical, small-molecule microarray, fluorescence 635/667 nm, 0.1 µg/mL protein, primary screen (AID 1182); conditions: fluorescent protein binding, 635 nm, higher = more signal, called active from +8 up or from −8 down
# [2] = test system: XIP peptide (Xip251-270); assay: compounds binding XIP fragment 251-270 – biochemical, small-molecule microarray, fluorescence 635/667 nm, 0.5 µg/mL protein, primary screen (AID 1183); conditions: fluorescence 635 nm, higher = more signal
# [3] = blood-stage malaria parasite viability loss – strain 3D7, DAPI fluorescence, 100 nL, primary screen (AID 1184);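 also: parasites grown inside human red blood cells in medium with human serum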; conditions: P. falciparum 3D7 growth, 3 d, higher = more signal
# [4] = target: Homeobox protein Hox-A13 (Mus musculus) (UniProt Q62424); assay: disruptors of Hoxa13 oligonucleotide interaction – biochemical, fluorescence polarization, labeled oligonucleotide, primary screen (AID 1185); conditions: Hoxa13:DNA binding, 15 min, higher = more signal, called active from +8 up or from −8 down
# Chain of Homeobox protein Hox-A13 (Mus musculus) (Q62424 whole entry, looked up): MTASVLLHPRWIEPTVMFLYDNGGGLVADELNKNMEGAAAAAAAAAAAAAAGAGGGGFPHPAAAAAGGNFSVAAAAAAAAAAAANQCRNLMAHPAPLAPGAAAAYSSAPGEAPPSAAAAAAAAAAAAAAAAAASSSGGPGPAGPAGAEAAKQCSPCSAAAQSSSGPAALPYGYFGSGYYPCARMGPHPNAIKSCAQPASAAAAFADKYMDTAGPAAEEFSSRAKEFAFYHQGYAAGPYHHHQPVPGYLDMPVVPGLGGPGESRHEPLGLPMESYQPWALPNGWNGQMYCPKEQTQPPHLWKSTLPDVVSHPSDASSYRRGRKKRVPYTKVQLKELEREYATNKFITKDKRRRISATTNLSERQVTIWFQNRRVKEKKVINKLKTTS
# [5] = blockers of DNA damage checkpoint Chk1 activation – imaging, HeLa, hydroxyurea, phospho-Chk1 antibody, percent positive cells, primary screen (AID 1186); conditions: hydroxyurea-induced phospho-Chk1 immunofluorescence imaging, higher = more signal
# [6] = blockers of DNA damage checkpoint Chk1 activation – imaging, HeLa, hydroxyurea, phospho-Chk1 nuclear intensity, primary screen (AID 1187); conditions: hydroxyurea-induced phospho-Chk1 immunofluorescence imaging, higher = more signal
SMILES,composite z-score [1],composite z-score [2],z-score [3],z-score [4],z-score [5],z-score [6]
COc1ccc(CCNC(=O)[C@@H]2c3ccccc3C(=O)N(Cc3ccccc3OC)[C@H]2c2ccc(CO)cc2)cc1,0.675 (inactive),0.393,-0.996,-4.7 (inactive),-0.0274 (inactive),-0.213 (inactive)
COC(=O)[C@H](Cc1ccccc1)N1CC2=CCCC=C[C@@H]2[C@H]1[C@H](O)Cc1ccccc1,0.444 (inactive),-0.221,-0.926,-6.25 (inactive),-0.359 (inactive),-0.685 (inactive)
CN(C)CCCNC(=O)[C@@H]1c2ccccc2C(=O)N(Cc2ccccc2C(F)(F)F)[C@H]1c1ccc(CO)cc1,-0.638 (inactive),0.0067,-0.944,-2.62 (inactive),-0.316 (inactive),-0.164 (inactive)
COCCOC(=O)N1C(=O)[C@@]2(c3cc(C#CCCO)ccc31)[C@H](C(N)=O)[C@H]1C(=O)O[C@H](c3ccccc3)[C@H](c3ccccc3)N1[C@@H]2c1ccccc1OCCO,1.47 (inactive),0.832,-1.31,-3.88 (inactive),0.0461 (inactive),-0.303 (inactive)
COCCOC(=O)N1C(=O)[C@@]2(c3cc(C#Cc4ccc(OC)cc4)ccc31)[C@H](c1ccc(OCCO)cc1)N1[C@H](c3ccccc3)[C@H](c3ccccc3)OC(=O)[C@H]1[C@@H]2C(=O)NC[C@H](O)c1ccccc1,0.849 (inactive),0.713,-1.66,-0.532 (inactive),0 (inactive),-0.0275 (inactive)
CO[C@H]1O[C@H](CO)[C@@H](OC(=O)Nc2ccccc2-c2ccccc2)[C@H](OC(=O)Nc2ccccc2)[C@H]1OC(=O)Nc1ccccc1,-0.249 (inactive),0.915,-2.14,-3.21 (inactive),-0.392 (inactive),-0.15 (inactive)
O=C(NCC(O)CO)C1N=C(c2ccc(OCCCO)cc2)N(c2ccccc2)O1 (centres undefined),0.654 (inactive),0.801,-0.284,-2.55 (inactive),-0.195 (inactive),-0.257 (inactive)
CCOC(=O)c1cn(C[C@H](Cc2ccccc2)NC(=O)N[C@H](CO)CCc2oc(C(C)=O)c(C(=O)OC)c2C(=O)OC)nn1,0.534 (inactive),0.635,-1.63,-2.67 (inactive),-0.107 (inactive),0.432 (inactive)
O=C1C[C@@](C(=O)NCc2ccccc2)(c2ccc([N+](=O)[O-])cc2)[C@@H](c2ccc(CO)cc2)N1C1CCCCC1,0.58 (inactive),0.607,0.469,-2.95 (inactive),-0.53 (inactive),-0.0661 (inactive)
CCCC[C@H]1C[C@@H]1[C@@H]1N(C(C)=O)[C@H](c2cccc(OC)c2)CC12CC2,-0.233 (inactive),-1.04,-0.313,-3.27 (inactive),0.368 (inactive),0.638 (inactive)
C[C@@H]1ON(c2ccc(I)cc2)[C@H](c2cccc(NC(=O)OCC3c4ccccc4-c4ccccc43)c2)[C@H]1C(=O)N1C(=O)OC[C@H]1Cc1ccccc1,-0.283 (inactive),0.771,-1.27,2.16 (inactive),0.095 (inactive),0.0287 (inactive)
CC(C)C[C@@H]1NC(=O)[C@@H]2C[C@H](C(=O)NCCCCCCNC(=O)CS)[C@H](c3cccc(OCCO)c3)N2C1=O,1.63 (inactive),0.839,-0.0654,-3.13 (inactive),-0.517 (inactive),-0.358 (inactive)
CC(C)(C)OC(=O)CC[C@@]1(C(=O)NCCN2CCOCC2)N=C(c2ccc(OCCCO)cc2)O[C@@H]1c1ccccc1CN=[N+]=[N-],0.158 (inactive),0.729,-0.41,-4.93 (inactive),-0.0412 (inactive),-0.301 (inactive)
COC(=O)[C@@]1(Cc2ccccc2)N=C(c2ccc(OCCCO)cc2)O[C@H]1c1ccccc1CN=[N+]=[N-],-0.139 (inactive),0.85,-2.42,-1.25 (inactive),-0.727 (inactive),-0.906 (inactive)
CN1C(=O)C2C(C1=O)C1C=C(c3ccc(CO)cc3)C2C(C2CC2)N1C (centres undefined),0.017 (inactive),0.816,-1.97,-5.37 (inactive),-0.287 (inactive),-0.232 (inactive)
O=C1OCCC=C[C@H]2OC34C=CCN(c5ccc6ccccc6c5)C(=O)[C@H]3N(CCO)C(=O)[C@@H]4C12 (some centres undefined),0.263 (inactive),0.569,-0.022,-5.62 (inactive),0.8 (inactive),0.163 (inactive)
COc1ccc([Si](C)(C)[C@@H]2[C@@H](CC(=O)N3Cc4ccccc4C[C@H]3CO)O[C@]3(C(=O)N(Cc4cccc(N5CCOC5=O)c4)c4ccccc43)[C@H]2C)cc1,0.0848 (inactive),0.672,-2.83,-2.49 (inactive),-0.34 (inactive),-0.695 (inactive)

SMILES,composite z-score [1],composite z-score [2],z-score [3],z-score [4],z-score [5],z-score [6]
CN1C(=O)C2C(C1=O)C1C=C(CCCO)C2C(C2CC2)N1Cc1cccc(OC(F)(F)F)c1 (centres undefined),0.0292 (inactive),0.9,-1.06,-7.06 (inactive),0.0426 (inactive),-0.0667 (inactive)
COc1ccc(C(O)C2C=CC3C(=O)NC(=O)C3N2Nc2ccc(Cl)cc2Cl)c2ccccc12 (centres undefined),1.62 (inactive),0.687,-0.605,-2.99 (inactive),-0.0602 (inactive),0.175 (inactive)
[N-]=[N+]=NCc1ccccc1[C@@H]1OC(c2ccc(OCCCO)cc2)=N[C@]1(Cc1ccccc1N=[N+]=[N-])C(=O)O,1.21 (inactive),0.722,-1.9,-3.59 (inactive),0.277 (inactive),0.585 (inactive)
COc1cc(CO)cc(I)c1O[C@H]1C=C(C(=O)NCCO)C[C@@H](NC2CCCCCC2)[C@@H]1O,0.509 (inactive),0.649,-3.18,-7.19 (inactive),-0.75 (inactive),-1.01 (inactive)
CCCNC(=O)[C@@]1(c2ccc([N+](=O)[O-])cc2)CC(=O)N(C(C)C)[C@@H]1c1ccc(CO)cc1,3.93 (inactive),0.228,-0.379,-2.6 (inactive),-0.102 (inactive),-0.105 (inactive)
CCCCCC1=C2CNC(CC(C)C)(C(=O)OC)C=C2C(C)C1=O (centres undefined),0.814 (inactive),0.176,-0.282,-8.08 (active),1.32 (inactive),0.856 (inactive)
O=C(NC1CC1)[C@@H]1c2ccccc2C(=O)N(Cc2cc(C(F)(F)F)cc(C(F)(F)F)c2)[C@H]1c1ccc(CO)cc1,0.684 (inactive),0.62,-1.54,-2.66 (inactive),-0.129 (inactive),-0.394 (inactive)
CC(C)=CCCC=C(C)C(O)C1C=CC2C(=O)N(c3ccccc3)C(=O)C2N1Nc1ccc(C#N)cc1 (centres undefined),1.1 (inactive),0.621,0.221,0.884 (inactive),-0.0269 (inactive),-0.294 (inactive)
CCOC(=O)C1=CC[C@@H](c2ccccc2)N(S(=O)(=O)c2ccc(C)cc2)[C@H]1c1ccccc1I,-0.0622 (inactive),0.77,-2.07,-1.19 (inactive),0.0035 (inactive),-0.763 (inactive)
COc1ccc([Si](C)(C)[C@@H]2[C@@H](CC(=O)N(CCO)Cc3ccccc3)O[C@]3(C(=O)N(Cc4ccc(N5C(=O)c6cccc7cccc5c67)cc4)c4ccccc43)[C@H]2C)cc1,1.28 (inactive),0.577,-1.17,-1.19 (inactive),0.398 (inactive),-0.601 (inactive)
N#Cc1ccc(C(O)C2C=CC3C(=O)NC(=O)C3N2Nc2ccc(Cl)cc2Cl)cc1 (centres undefined),1.42 (inactive),0.0653,0.684,-5.63 (inactive),0.731 (inactive),0.688 (inactive)
C=C(/C(=C/C[C@@H](OC(C)=O)c1cccc(OCCO)c1)c1cnc2ccccc2c1)C(C)C,-0.136 (inactive),0.725,-2.95,-5.04 (inactive),0.0066 (inactive),0.0865 (inactive)
CCCCC(O)C1C=CC2C(=O)N(c3ccccc3)C(=O)C2N1Nc1ccc([N+](=O)[O-])cc1 (centres undefined),0.0204 (inactive),0.598,-0.496,-4.62 (inactive),0.391 (inactive),0.501 (inactive)
CC(=O)NCCCC[C@@H]1NC(=O)[C@H]2C[C@@H](C(=O)NCCCCCCNC(=O)CS)[C@@H](c3cccc(OCCO)c3)N2C1=O,2.82 (inactive),0.349,0.287,-4.38 (inactive),0.0478 (inactive),1.23 (inactive)
COc1ccc([Si](C)(C)[C@H]2[C@H](CC(=O)N3CCC[C@H]3CO)O[C@@]3(C(=O)N(Cc4ccc(N5CCCCC5=O)cc4)c4ccccc43)[C@@H]2C)cc1,0.214 (inactive),0.753,-1.64,-4.85 (inactive),0.268 (inactive),0.241 (inactive)
C=C(C)[C@@H]1CC=C(C(O)C2C=CC3C(=O)N(C)C(=O)C3N2Nc2ccc([N+](=O)[O-])cc2[N+](=O)[O-])CC1 (some centres undefined),-0.0868 (inactive),0.641,0.481,-4.28 (inactive),0.385 (inactive),0.279 (inactive)
COc1ccc([Si](C)(C)[C@H]2[C@H](CC(=O)N3Cc4ccccc4C[C@H]3CO)O[C@@]3(C(=O)N(C)c4ccccc43)[C@@H]2C)cc1,0.958 (inactive),0.808,-2.63,-5.59 (inactive),0.227 (inactive),0.169 (inactive)
